Where “and” joins values, the source holds several entries; their conditions need not be identical. Equal entries are not always repeated. Calls of active or inactive are those of the source.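 How the source made its calls: active means mean z-score across replicates of 1.96 or higher in either the MELAS or the Rieske mutant cell line; inactive means the rest.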
Further: test concentration not given here.

One test in a line: sensitizers of A549 cells to miR-34 induction, primary screen, imaging, A549 dox-inducible miR-34, nuclei and caspase counts (AID 1347080). The note with it: A549 miR-34 inducible, Hoechst nuclei count, 48 h; measured here: total cells without miR-34 induction.
As to `CC(=O)OCC(=O)[C@]12N=C(C)O[C@@H]1C[C@H]1[C@@H]3CCC4=CC(=O)C=C[C@]4(C)[C@@H]3C(O)C[C@@]12C` (stereo not given in full), the cell count was found to be 5250.
As to `O=C(C=Cc1ccc(O)c(O)c1)c1ccc(O)cc1O`, the cell count was 9210.
The same measure, in the same setting: as for `CC(C)=CCC[C@](C)(OC1OC(COC2OCC(O)C(O)C2O)C(O)C(O)C1O)C1CC[C@]2(C)[C@@H]1C(O)C[C@H]1[C@@]3(C)CCC(OC4OC(CO)C(O)C(O)C4O)C(C)(C)[C@@H]3CC[C@]12C` (stereo not given in full), the figure is 7910.
The same measure, in the same setting: as for `COc1c(C)c2c(c(O)c1CC=C(C)CCC(=O)OCCN1CCOCC1)C(=O)OC2`, the figure is 1990; as for `CC(=Cc1ccc(C(=O)O)cc1)c1ccc2c(c1)C(C)(C)CCC2(C)C`, 8370; as for `Cc1ccc(C2OC(CO)C(O)C(O)C2O)cc1Cc1ccc(-c2ccc(F)cc2)s1` (stereo not given), 10100.
On the same count and under the same terms, the same measure for `CNCc1cc(-c2ccccc2F)n(S(=O)(=O)c2cccnc2)c1`: 9150; for `OCC(CO)NC1C[C@@](O)(CO)C(O)C(O)C1O` (stereo not given in full): 10100.
As for `COc1cc(C=CC(=O)N2CCN(CC(=O)N3CCCC3)CC2)cc(OC)c1OC`, the cell count was determined as 8570.
As for `O=C(O)C1=CC(O)C(O)C(O)C1` (stereo not given), the cell count worked out at 9960.
Still for that read-out and setting: as for `Cc1ccc(C(=O)NCCCCCC(=O)Nc2ccccc2N)cc1`, the figure is 4960; as for `O=C(Nc1cccc(Cl)c1)c1ccccn1`, 7700; as for `Cc1ccc(C(=O)N(CCCN)C(c2oc3cc(Cl)ccc3c(=O)c2Cc2ccccc2)C(C)C)cc1` (stereo not given), 1290.
Take `O=c1ncccn1C1OC(CO)C(O)C1O` (stereo not given): the cell count turned out to be 9410.
The same measure, in the same setting: as for `C=CC(C)(O)CCC1[C@@]2(C)CCCC(C)(C)C2CC[C@@]1(C)O` (stereo not given in full), the figure is 8970; as for `N#CCC(C1CCCC1)n1cc(-c2ncnc3[nH]ccc23)cn1` (stereo not given), 8490 and 8060.
On the same count and under the same terms, as for `COc1cc(C(C)=O)ccc1O`, the figure is 8500; as for `Cc1[nH]c2ccccc2c1C1=C(NCCc2ccc(F)cc2)C(=O)N(C)C1=O`, 2410; as for `CCN(CC)C(=O)C(C#N)=Cc1cc(O)c(O)c([N+](=O)[O-])c1`, 7190.
Still for that read-out and setting: the same measure for `Cc1cccc(C)c1OCC(=O)NC(Cc1ccccc1)C(O)CC(Cc1ccccc1)NC(=O)C(C(C)C)N1CCCNC1=O` (stereo not given): 6270; for `N#CC1C[C@@H]2C[C@H]2N1C(=O)C(N)C12CC3CC(CC(O)(C3)C1)C2` (stereo not given in full): 7570; for `Cc1cc(C)nc(NS(=O)(=O)c2ccc(NC(=S)NC(=O)COc3ccc(Br)cc3Cl)cc2)n1`: 7900.
For `O=C(c1ccc(C=Cc2n[nH]c3ccccc23)cc1)N1CCNCC1`, the cell count is 2750.
The same measure, in the same setting: as for `Nc1nc(CC(=O)Nc2ccc(CCNCC(O)c3ccccc3)cc2)cs1` (stereo not given), the figure is 9650; as for `NC(=O)C(CCC(F)(F)F)N(Cc1ccc(-c2ncon2)cc1F)S(=O)(=O)c1ccc(Cl)cc1` (stereo not given), 7310; as for `CC1(C)OC2C[C@H]3[C@@H]4CCC5=CC(=O)CC[C@]5(C)[C@]4(F)C(O)C[C@]3(C)[C@@]2(C(=O)CCl)O1` (stereo not given in full), 5220.
On the same count and under the same terms, as for `CC1(C)S[C@@H]2C(NC(=O)C(C(=O)O)c3ccccc3)C(=O)N2C1C(=O)O` (stereo not given in full), the figure is 9470; as for `O=C(O)C1=COC(OC2OC(CO)C(O)C(O)C2O)[C@@H]2C(CO)=CC[C@H]12` (stereo not given in full), 10300.
As for `CC1=C(CC(=O)O)c2cc(F)ccc2C1=Cc1ccc(S(C)=O)cc1` (stereo not given), the cell count worked out at 9010.
As for `NC1=N[C@@]2(c3cc(NC(=O)c4ccc(F)cn4)ccc3F)COC[C@@H]2CS1`, the cell count was 9420.
Same read-out and setting: as for `OCC1OC(Oc2ccc(O)cc2)C(O)C(O)C1O` (stereo not given), the figure is 9000; as for `CCC1OC(=O)CC(O)C(C)C(O[C@H]2OC(C)C(O[C@H]3C[C@@](C)(O)C(O)C(C)O3)C(N(C)C)C2O)C(CC=O)CC(C)C(=O)C=CC(C)=CC1COC1OC(C)C(O)C(OC)C1OC` (stereo not given in full), 9740.
Take `C[C@]12CC[C@H]3c4ccc(O)cc4CC[C@H]3[C@@H]1CCC2OC(=O)CCC1CCCC1` (stereo not given in full): the cell count turned out to be 8180.
Still for that read-out and setting: the same measure for `CNC1CN(c2ccc3c(=O)c(C(=O)O)cn(-c4nccs4)c3n2)CC1OC` (stereo not given): 1080; for `COc1cc(CCC(C)=O)ccc1O`: 7830.
The same measure, in the same setting: as for `N#CC(=Cc1ccc(O)c(O)c1)C(=O)NCc1ccccc1`, the figure is 7150.
Turning to `C#C[C@@]1(O)CC[C@H]2[C@@H]3CCc4cc(OC)ccc4[C@@H]3CC[C@@]21C`, the cell count is 8400.
As for `CCNC(=O)Nc1ccc(-c2nc3c(c(N4CCOCC4C)n2)CCN(C2COC2)C3)cc1` (stereo not given), the cell count is 3080.
On the same count and under the same terms, the same measure for `CC1(C)S[C@H]2C(NC(=O)C(N)c3ccc(O)cc3)C(=O)N2C1C(=O)O` (stereo not given in full): 8150.
Still for that read-out and setting: as for `CC(C)c1onc(-c2c(Cl)cccc2Cl)c1COc1ccc(C=Cc2cccc(C(=O)O)c2)c(Cl)c1`, the figure is 7860.

Another test in a line: survival rescue of mitochondrial mutant cells in low glucose, primary screen, MELAS cybrids, Rieske KO mouse fibroblasts, CellTiter-Glo (AID 1508586).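 Further: z relative to plate mean and SD of compound and empty wells.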 The note with it: MELAS cybrid survival, CellTiter-Glo 48 h, stronger effect = higher value. (In general: Cellular ATP, detected with luciferase, serves as a proxy for viable cell number.)
For `CC(=O)OCC(=O)[C@]12N=C(C)O[C@@H]1C[C@H]1[C@@H]3CCC4=CC(=O)C=C[C@]4(C)[C@@H]3C(O)C[C@@]12C` (stereo not given in full), the z-score is -0.0832 (inactive).
Same read-out and setting: as for `O=C(C=Cc1ccc(O)c(O)c1)c1ccc(O)cc1O`, the figure is -0.304 (inactive); as for `CC(C)=CCC[C@](C)(OC1OC(COC2OCC(O)C(O)C2O)C(O)C(O)C1O)C1CC[C@]2(C)[C@@H]1C(O)C[C@H]1[C@@]3(C)CCC(OC4OC(CO)C(O)C(O)C4O)C(C)(C)[C@@H]3CC[C@]12C` (stereo not given in full), -0.238 (inactive); as for `COc1c(C)c2c(c(O)c1CC=C(C)CCC(=O)OCCN1CCOCC1)C(=O)OC2`, 0.827 (inactive).
Turning to `CC(=Cc1ccc(C(=O)O)cc1)c1ccc2c(c1)C(C)(C)CCC2(C)C`, the z-score is -0.023 (inactive).
For `Cc1ccc(C2OC(CO)C(O)C(O)C2O)cc1Cc1ccc(-c2ccc(F)cc2)s1` (stereo not given), the z-score was -0.448 (inactive).
Still for that read-out and setting: the same measure for `CNCc1cc(-c2ccccc2F)n(S(=O)(=O)c2cccnc2)c1`: -0.328 (inactive); for `OCC(CO)NC1C[C@@](O)(CO)C(O)C(O)C1O` (stereo not given in full): -0.052 (inactive).
Same read-out and setting: as for `COc1cc(C=CC(=O)N2CCN(CC(=O)N3CCCC3)CC2)cc(OC)c1OC`, the figure is -0.177 (inactive); as for `O=C(O)C1=CC(O)C(O)C(O)C1` (stereo not given), -0.355 (inactive).
Still for that read-out and setting: the same measure for `Cc1ccc(C(=O)NCCCCCC(=O)Nc2ccccc2N)cc1`: -0.614 (inactive); for `O=C(Nc1cccc(Cl)c1)c1ccccn1`: 0.406 (inactive); for `Cc1ccc(C(=O)N(CCCN)C(c2oc3cc(Cl)ccc3c(=O)c2Cc2ccccc2)C(C)C)cc1` (stereo not given): 2.62 (active).
Regarding `O=c1ncccn1C1OC(CO)C(O)C1O` (stereo not given), the z-score was -0.447 (inactive).
Regarding `C=CC(C)(O)CCC1[C@@]2(C)CCCC(C)(C)C2CC[C@@]1(C)O` (stereo not given in full), the z-score is -0.292 (inactive).
The same measure, in the same setting: the same measure for `N#CCC(C1CCCC1)n1cc(-c2ncnc3[nH]ccc23)cn1` (stereo not given): -0.347 (inactive) and -0.642 (inactive); for `COc1cc(C(C)=O)ccc1O`: -0.427 (inactive); for `Cc1[nH]c2ccccc2c1C1=C(NCCc2ccc(F)cc2)C(=O)N(C)C1=O`: -0.365 (inactive).
For `CCN(CC)C(=O)C(C#N)=Cc1cc(O)c(O)c([N+](=O)[O-])c1`, the z-score is -0.263 (inactive).
With `Cc1cccc(C)c1OCC(=O)NC(Cc1ccccc1)C(O)CC(Cc1ccccc1)NC(=O)C(C(C)C)N1CCCNC1=O` (stereo not given), the z-score was -0.513 (inactive).
The same measure, in the same setting: the same measure for `N#CC1C[C@@H]2C[C@H]2N1C(=O)C(N)C12CC3CC(CC(O)(C3)C1)C2` (stereo not given in full): -0.404 (inactive); for `Cc1cc(C)nc(NS(=O)(=O)c2ccc(NC(=S)NC(=O)COc3ccc(Br)cc3Cl)cc2)n1`: -0.302 (inactive).
Still for that read-out and setting: as for `O=C(c1ccc(C=Cc2n[nH]c3ccccc23)cc1)N1CCNCC1`, the figure is 0.658 (inactive); as for `Nc1nc(CC(=O)Nc2ccc(CCNCC(O)c3ccccc3)cc2)cs1` (stereo not given), -0.0817 (inactive); as for `NC(=O)C(CCC(F)(F)F)N(Cc1ccc(-c2ncon2)cc1F)S(=O)(=O)c1ccc(Cl)cc1` (stereo not given), -0.464 (inactive).
On the same count and under the same terms, the same measure for `CC1(C)OC2C[C@H]3[C@@H]4CCC5=CC(=O)CC[C@]5(C)[C@]4(F)C(O)C[C@]3(C)[C@@]2(C(=O)CCl)O1` (stereo not given in full): -0.306 (inactive); for `CC1(C)S[C@@H]2C(NC(=O)C(C(=O)O)c3ccccc3)C(=O)N2C1C(=O)O` (stereo not given in full): -0.386 (inactive).
As for `O=C(O)C1=COC(OC2OC(CO)C(O)C(O)C2O)[C@@H]2C(CO)=CC[C@H]12` (stereo not given in full), the z-score is -0.392 (inactive).
The same measure, in the same setting: the same measure for `CC1=C(CC(=O)O)c2cc(F)ccc2C1=Cc1ccc(S(C)=O)cc1` (stereo not given): -0.193 (inactive).
Same read-out and setting: the same measure for `NC1=N[C@@]2(c3cc(NC(=O)c4ccc(F)cn4)ccc3F)COC[C@@H]2CS1`: -0.211 (inactive); for `OCC1OC(Oc2ccc(O)cc2)C(O)C(O)C1O` (stereo not given): -0.228 (inactive); for `CCC1OC(=O)CC(O)C(C)C(O[C@H]2OC(C)C(O[C@H]3C[C@@](C)(O)C(O)C(C)O3)C(N(C)C)C2O)C(CC=O)CC(C)C(=O)C=CC(C)=CC1COC1OC(C)C(O)C(OC)C1OC` (stereo not given in full): -0.254 (inactive).
Take `C[C@]12CC[C@H]3c4ccc(O)cc4CC[C@H]3[C@@H]1CCC2OC(=O)CCC1CCCC1` (stereo not given in full): the z-score is -0.17 (inactive).
Same read-out and setting: as for `CNC1CN(c2ccc3c(=O)c(C(=O)O)cn(-c4nccs4)c3n2)CC1OC` (stereo not given), the figure is 2.91 (active); as for `COc1cc(CCC(C)=O)ccc1O`, -0.174 (inactive); as for `N#CC(=Cc1ccc(O)c(O)c1)C(=O)NCc1ccccc1`, -0.517 (inactive).
The same measure, in the same setting: the same measure for `C#C[C@@]1(O)CC[C@H]2[C@@H]3CCc4cc(OC)ccc4[C@@H]3CC[C@@]21C`: -0.343 (inactive); for `CCNC(=O)Nc1ccc(-c2nc3c(c(N4CCOCC4C)n2)CCN(C2COC2)C3)cc1` (stereo not given): 2.89 (active).
Same read-out and setting: as for `CC1(C)S[C@H]2C(NC(=O)C(N)c3ccc(O)cc3)C(=O)N2C1C(=O)O` (stereo not given in full), the figure is -0.00212 (inactive).
With `CC(C)c1onc(-c2c(Cl)cccc2Cl)c1COc1ccc(C=Cc2cccc(C(=O)O)c2)c(Cl)c1`, the z-score is 0.359 (inactive).

For the origin of these results see PubChem BioAssay.
